Several values for one entry are separate records, joined by “and”; a condition that tells them apart may be missing. Equal entries are not always repeated. Among all 340,000 compounds or so, about 490 (0.14%) were called active. Cut-off read from the data, not from the text of the source: active = inhibition above about 12%; inconclusive = no clear call, values can overlap the other calls; inactive = below about 7.3%. This excerpt belongs to a sample that is enriched for actives. Where a structure was tested more than once in an assay, its records may differ in their call.
Molecular target: Kelch-like ECH-associated protein 1 (Homo sapiens) (UniProt Q14145)
Test: Keap1-Nrf2 protein-protein interaction inhibitors, primary screen, biochemical, fluorescence polarization, single point (AID 504523);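 note: human Keap1 Kelch domain with fluorescein labeled Nrf2 9mer peptide probe; 0% = neutral control wells and 100% = peptide positive control; higher means more block of Keap1 binding to Nrf2 peptide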
Conditions: Keap1 Kelch-Nrf2 peptide fluorescence polarization, 1536-well; at 9.4 µM; stronger effect = higher value

Chain of Kelch-like ECH-associated protein 1 (Homo sapiens) (Q14145 whole entry, looked up, the tested form may be a part): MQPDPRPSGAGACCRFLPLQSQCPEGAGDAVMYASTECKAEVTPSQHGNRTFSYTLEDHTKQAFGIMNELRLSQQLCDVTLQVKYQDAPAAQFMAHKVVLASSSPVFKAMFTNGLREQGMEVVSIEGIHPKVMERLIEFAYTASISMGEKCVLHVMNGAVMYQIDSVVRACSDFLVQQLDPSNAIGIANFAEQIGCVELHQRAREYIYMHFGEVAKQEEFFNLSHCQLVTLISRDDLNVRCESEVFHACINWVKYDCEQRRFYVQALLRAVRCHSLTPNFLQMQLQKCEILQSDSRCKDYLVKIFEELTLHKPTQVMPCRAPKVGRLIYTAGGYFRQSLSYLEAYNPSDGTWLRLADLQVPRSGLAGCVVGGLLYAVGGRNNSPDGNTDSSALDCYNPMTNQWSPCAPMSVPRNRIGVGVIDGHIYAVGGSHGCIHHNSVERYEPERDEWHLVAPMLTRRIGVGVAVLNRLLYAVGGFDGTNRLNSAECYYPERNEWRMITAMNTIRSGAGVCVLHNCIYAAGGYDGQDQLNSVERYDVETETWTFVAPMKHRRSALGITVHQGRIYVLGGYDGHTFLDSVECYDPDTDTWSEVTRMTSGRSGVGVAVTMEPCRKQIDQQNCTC

Row | SMILES | inhibition
1 | Clc1ccc2c(c1)C1=C(C(c3ccncc3)O2)C(c2ccc(Br)cc2)n2ncnc2N1 (configuration not stated) | -2.67% (inactive)
2 | CCOc1ccc(S(=O)(=O)N2CCC(C(=O)OCc3ccc(OC)cc3)CC2)cc1 | -2.62% (inactive)
3 | COc1ccc(CNCCCO)cc1OC | -3.09% (inactive)
4 | O=C1CCCCC1Sc1ccc(Cl)cc1[N+](=O)[O-] (configuration not stated) | 1.45% (inactive)
5 | O=C(Nc1cccc2c1N(C(=O)c1ccco1)CCC2)c1ccco1 | 0.867% (inactive)
6 | Cc1ccc(NC(=O)CSc2sc3c(O)cc(=O)[nH]c3c2C#N)cc1C | -7.74% (inactive)
7 | O=C(/C=C/c1cc2c(cc1Br)OCO2)NCc1ccc(Cl)cc1 | -0.718% (inactive)
8 | COC(=O)C[n+]1cccc2ccccc21 | 36.4% (active)
9 | COC(=O)/C=C\C(=O)Nc1cccc([N+](=O)[O-])c1 | 8.41% (inactive)
10 | Cc1ccc(S(=O)(=O)N2[C@@H](c3cccc4ccccc34)C(C(=O)O)=C[C@H]2C(C)(C)C)cc1 | 6.06% (inactive)
11 | COc1ccc(C(C(=O)NC(C)(C)C)N(Cc2ccc(F)cc2)C(=O)CCC(=O)Nc2cc(C)on2)cc1 (configuration not stated) | 6.66% (inactive)
12 | COc1ccc(NS(=O)(=O)c2cc(NC(=O)CC(=O)c3ccc([N+](=O)[O-])cc3)ccc2C)cc1 | -4.68% (inactive)
13 | O=C(O)CC(c1ccccc1)n1cnnn1 (configuration not stated) | -4.84% (inactive)
14 | COc1cc(OC)cc(C(=O)NCCCn2ccnc2)c1 | -6.37% (inactive)
15 | COc1ccccc1NC(=O)CCN1CCN(c2ccc(Cl)cc2)CC1 | 2.69% (inactive)
16 | CCCCN(C(=O)C(CCSC)N1C(=O)c2ccccc2C1=O)c1c(N)n(CCC)c(=O)[nH]c1=O (configuration not stated) | -8.81% (inactive)
17 | O=S(=O)(Nc1ccccc1)c1ccc(NS(=O)(=O)c2cccs2)cc1 | -1.45% (inactive)
18 | Cc1ccc(-n2ncc(C(=O)NC3CC3)c2C2CCN(C(=O)OC(C)(C)C)CC2)c(C)c1 | -3.33% (inactive)
19 | O=C(NC(=O)N1CCSCC1)c1c(Cl)cccc1Cl | -0.262% (inactive)
20 | O=C(Nc1ccccn1)C1CCN(S(=O)(=O)c2ccccc2)CC1 | -4.55% (inactive)
21 | Cc1cc(=O)oc(C)c1C(=O)NC1CC(C)(C)NC(C)(C)C1 | -0.963% (inactive)
22 | COc1cccc(CC(=O)N2CCCC(CCC(=O)N3CCN(c4ccccn4)CC3)C2)c1 (configuration not stated) | 2.29% (inactive)
23 | COc1ccccc1C(=O)NCCn1cc(SCC(=O)NCc2ccco2)c2ccccc21 | -4.2% (inactive)
24 | C/C(=N/NC(=S)Nc1ccccc1)c1ccc2c(c1)OCO2 | -4.81% (inactive)

Row | SMILES | inhibition
25 | CN(CCOc1ccc(CC2SC(=O)NC2=O)cc1)c1ccccn1 (configuration not stated) | 44.6% (active) and -1.69% (inactive)
26 | Oc1ccc(-c2nc3ccccc3nc2-c2ccc(O)cc2O)c(O)c1 | 5.29% (inactive)
27 | COCCOC(=O)c1sc(=S)n(CCOC)c1N | -0.978% (inactive)
28 | CC(C)(C)OC(=O)C[C@@H]1C/C=C\C[C@@H](CC(=O)N[C@@H](CO)Cc2ccccc2)C(=O)N2CCC[C@H]2COC1=O | 5.12% (inactive)
29 | Cc1onc(-c2ccc(Cl)cc2)c1-c1ccnn1S(=O)(=O)c1ccc(Cl)cc1 | -1.71% (inactive)
30 | CCOC(=O)CC(NC(=O)C1c2ccccc2Oc2ccccc21)c1ccc(C)cc1 (configuration not stated) | -0.485% (inactive)
31 | CN(C)c1ccc(C(=S)N2CCN(C(=S)Nc3ccc(Cl)cc3)CC2)cc1 | 1.08% (inactive)
32 | COc1cccc(NC(=O)CN(C)C(C)C(=O)Nc2ccc(C#N)cc2)c1 (configuration not stated) | 4.55% (inactive)
33 | O=S1(=O)CC/C(=N\Nc2ccc(F)cc2)c2ccsc21 | 3.88% (inactive)
34 | CCOC(=O)C1(Cc2ccc(Cl)cc2)CCN(C(=O)C2=NNC(=O)CC2)CC1 | 0.91% (inactive)
35 | O=C(NCCOCc1ccc(Cl)cc1)c1ncn[nH]1 | 18.3% (active)
36 | COc1ccc(C2NC(=O)C(=O)/C2=C(\O)c2ccc(Cl)cc2)cc1OC (configuration not stated) | -0.168% (inactive)
37 | CCOC(=O)c1c(NC(=O)CSc2nnc(CNc3ccc(C)cc3C)o2)sc(C)c1C | 3.69% (inactive)
38 | COC(=O)c1sc(N)c(C(=O)OC)c1COC(=O)CNS(=O)(=O)c1ccc(C)cc1 | 2.32% (inactive)
39 | COc1ccccc1CCNC(=O)CN1C(=O)NC2(CCCC2)C1=O | -5.6% (inactive)
40 | COc1ccc(S(=O)(=O)n2nc(C)c(S(=O)(=O)N3CCOCC3)c2C)cc1 | -1.09% (inactive)
41 | O=C(NNc1c2ccccc2nc2ccccc12)c1cc2ccccc2cc1O | -0.162% (inactive)
42 | Cc1ccc2c(c1)N(CC(=O)N1CCC(C)CC1)C(=O)c1cccnc1O2 | -0.762% (inactive)
43 | CN/C(=C\[N+](=O)[O-])NCCSCc1csc(CN(C)C)n1 | -2.6% (inactive)
44 | N#Cc1cccc(CSc2ncnc(N)n2)c1 | -4.01% (inactive)
45 | COc1ccc(C2c3ccc(O)cc3Oc3ncn(CCCO)c(=N)c32)cc1OC (configuration not stated) | 28.8% (active)
46 | Cc1cccc(NS(=O)(=O)c2ccc(C)c(C(N)=O)c2)c1 | -6.17% (inactive)
47 | Cn1c(=O)c2c(SCC(=O)N3CCOCC3)nc(C3CC3)nc2n(C)c1=O | -7.01% (inactive)

From PubChem BioAssay AID504523 (Broad Institute, 2011)
